Assay results as given in PubChem BioAssay (EPA / NIEHS).
Where “and” joins values, the source holds several entries; their conditions need not be identical. Equal entries are not always repeated. A structure can be active in one record and inactive in another. Calls of active or inactive are those of the source. How the source made its calls: active means hit-call score of the fitted dose curve at least 0.9, where 1 is the maximum; inactive means score below 0.9.

How the values were obtained:
[1] = ATG_GRE_CIS: Attagene CIS-FACTORIAL HepG2 Assay for human Glucocorticoid Response Elements (GRE) (AID 2282947); conditions: HepG2 GRE cis-reporter, Attagene multiplex mRNA; actives raise or lower the signal
Summary of the method: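 Assay uses human hepatoma HepG2 cells transfected with cis-promoter reporter units, exposed 24 h. mRNA from reporters detected by RT-PCR plus capillary electrophoresis; DMSO serves as negative control and baseline.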

[2] = ATG_ISRE_CIS: Attagene CIS-FACTORIAL HepG2 Assay for human Interferon Regulatory Factor 1 (IRF1) binding to an Interferon-Stimulated Response Element (ISRE) (AID 2282948); conditions: HepG2 ISRE cis-reporter (Attagene), mRNA transcription readout; actives raise or lower the signal
Summary of the method: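 Transiently transfected HepG2 cells carrying cis-element reporter units, dosed 24 hours. Reporter mRNA quantified by RT-PCR, fluorescent primer extension, HpaI digestion and capillary electrophoresis. Bidirectional fitting relative to DMSO.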

[3] = ATG_M_32_CIS: Attagene CIS-FACTORIAL HepG2 Assay for M32 Transcription Factor (Internal Marker) (AID 2282949); conditions: HepG2 Attagene cis-factorial M32 reporter, mRNA; actives raise or lower the signal;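 further: background control marker of the multiplexed CIS panel rather than a real target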
Summary of the method: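 Internal background marker read-out: RT-PCR/capillary electrophoresis fluorescence of reporter transcripts from transiently transfected HepG2 cells after 24 h chemical exposure. Activity fitted bidirectionally relative to DMSO negative control.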

[4] = ATG_M_06_CIS: Attagene CIS-FACTORIAL HepG2 Assay for M06 Transcription Factor (Internal Marker) (AID 2282950); conditions: HepG2 Attagene CIS-FACTORIAL M06 internal marker reporter; actives raise or lower the signal
Summary of the method: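 Steps: transfect HepG2 with multiplexed cis-element reporter constructs; dose chemical 24 h; extract RNA with DNase treatment; reverse-transcribe, PCR-amplify, 6-FAM label, HpaI digest; separate fragments by capillary electrophoresis. Activity fitted both directions versus DMSO.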

[5] = biological target: Hypoxia-inducible factor 1-alpha (Homo sapiens) (UniProt Q16665); assay: ATG_HIF1a_CIS: Attagene CIS-FACTORIAL HepG2 Assay for human Hypoxia Inducible Factor 1 (HIF1A) (AID 2282951); conditions: HepG2 Attagene cis-factorial HIF1a reporter transcription; actives raise or lower the signal
Summary of the method: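 After 24 h chemical exposure of reporter-transfected HepG2 cells, reporter cDNA was PCR-amplified, labelled by 6-FAM primer extension (2 min 95 C, 20 s 68 C, 10 min 72 C), HpaI-cut (2 h, 37 C) and analysed by CE.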

[6] = biological target: Hepatocyte nuclear factor 6 (Homo sapiens) (UniProt Q9UBC0); assay: ATG_HNF6_CIS: Attagene CIS-FACTORIAL HepG2 Assay for human Hepatocyte Nuclear Factor 6 (HNF6) (AID 2282952); conditions: HepG2 Attagene cis-factorial HNF6 reporter transcription; actives raise or lower the signal
Summary of the method: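 Reporter mRNA induction or loss in HepG2 after 24 h exposure; transient cis-MRTU transfection; fragments quantified by capillary electrophoresis; bidirectional analysis, DMSO as negative control.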

[7] = biological target: Heat shock factor protein 1 (Homo sapiens) (UniProt Q00613); assay: ATG_HSE_CIS: Attagene CIS-FACTORIAL HepG2 Assay for human Heat Shock Transcription Factor 1 (HSE) (AID 2282953); conditions: HepG2 HSE cis-reporter, Attagene RNA transcription; actives raise or lower the signal
Summary of the method: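 Cells were transfected with cis-element-driven reporter constructs, dosed for 24 h, then total RNA was reverse-transcribed and reporter cDNA amplified, FAM-labelled and digested with HpaI. Fragments were resolved by capillary electrophoresis; gain or loss was fitted against DMSO.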

[8] = ATG_MRE_CIS: Attagene CIS-FACTORIAL HepG2 Assay for human Metal Responsive Element (MRE) (AID 2282954); conditions: HepG2 MRE cis-reporter transcription, Attagene multiplex; actives raise or lower the signal
Summary of the method: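 After a 24 h chemical exposure, transiently transfected HepG2 cells yield RNA whose reporter sequences are amplified, FAM-labelled and sized by capillary electrophoresis. Curves are fitted bidirectionally relative to DMSO.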

[9] = ATG_PBREM_CIS: Attagene CIS-FACTORIAL HepG2 Assay for human Phenobarbital-responsive Enhancer Module (PBREM) (AID 2282955); conditions: HepG2 PBREM cis-reporter, Attagene multiplexed transcription; actives raise or lower the signal
Summary of the method: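 Measures endogenous factor action on a phenobarbital-responsive enhancer module. HepG2 transiently carrying cis reporters, 24 h treatment, mRNA read-out by RT-PCR plus capillary electrophoresis.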

[10] = biological target: Paired box protein Pax-6 (Homo sapiens) (UniProt P26367); assay: ATG_Pax6_CIS: Attagene CIS-FACTORIAL HepG2 Assay for human Paired Box 6 (PAX6) (AID 2282956); conditions: HepG2 CIS-FACTORIAL PAX6 reporter transcription, RNA readout; actives raise or lower the signal
Summary of the method: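 HepG2 cells transiently transfected with cis-promoter-driven multiplexed reporter units sensing endogenous transcription factor activity; 24 h chemical exposure. Reporter mRNA quantified by RT-PCR, 6-FAM labelling, HpaI digestion and capillary electrophoresis; bidirectional fit versus DMSO baseline.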

[11] = ATG_PXRE_CIS: Attagene CIS-FACTORIAL HepG2 Assay for human Pregnane X Receptor Element (PXRE) (AID 2282957); conditions: HepG2 Attagene CIS-FACTORIAL PXRE reporter, mRNA; actives raise or lower the signal
Summary of the method: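 Transiently transfected HepG2 cells were dosed and incubated for 24 h. RNA was then isolated, DNase-treated, reverse-transcribed and reporter sequences amplified. Labeled, HpaI-digested fragments were quantified by capillary electrophoresis against DMSO.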

[12] = ATG_PPRE_CIS: Attagene CIS-FACTORIAL HepG2 Assay for human Peroxisome Proliferator-activated Response Element (PPRE) (AID 2282958); conditions: HepG2 PPRE cis-element reporter, Attagene transcription factor profiling; actives raise or lower the signal
Summary of the method: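 PPRE activity in HepG2: transient cis-reporter transfection, 24 h compound incubation, reporter mRNA by RT-PCR and CE fluorescence; gain/loss fitted against DMSO.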

[13] = ATG_RORE_CIS: Attagene CIS-FACTORIAL HepG2 Assay for human RAR-related Orphan Receptor Element (RORE) (AID 2282959); conditions: HepG2 Attagene cis-factorial RORE reporter, mRNA; actives raise or lower the signal
Summary of the method: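 A 24-hour exposure of transfected HepG2 hepatoma cells precedes RNA isolation and reporter RT-PCR. Labeled products are digested with HpaI and resolved by capillary electrophoresis, with gain or loss of signal scored relative to DMSO.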

[14] = ATG_Sox_CIS: Attagene CIS-FACTORIAL HepG2 Assay for human SRY-box transcription factor (SOX) (AID 2282960); conditions: HepG2 Attagene cis-factorial SOX reporter, mRNA; actives raise or lower the signal
Summary of the method: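 HepG2, cis reporter units, 24 h exposure. Reporter mRNA: RT-PCR → FAM labelling → HpaI → CE fluorescence. Bidirectional fit vs DMSO.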

[15] = biological target: Transcription factor Sp1 (Homo sapiens) (UniProt P08047); assay: ATG_Sp1_CIS: Attagene CIS-FACTORIAL HepG2 Assay for human Specificity Protein 1 (Sp1) (AID 2282961); conditions: HepG2 Sp1 cis-reporter transcription, actives raise or lower the signal
Summary of the method: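 Liver-derived HepG2 cells, cis-element reporter library, 24 h treatment; RNA isolated, cDNA amplified with reporter-specific primers, FAM-labeled fragments sized on capillary analyzer. DMSO baseline, bidirectional curve fit.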

[16] = ATG_SREBP_CIS: Attagene CIS-FACTORIAL HepG2 Assay for human Sterol Regulatory Element Binding (SREBP) (AID 2282962); conditions: HepG2 Attagene cis-factorial SREBP reporter, mRNA; actives raise or lower the signal
Summary of the method: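 HepG2 cells transiently transfected with multiplexed cis-promoter reporter units sensing endogenous transcription factors; reporter mRNA measured 24 h after dosing by RT-PCR, 6-FAM labeling, HpaI digestion and capillary electrophoresis. Bidirectional fit versus DMSO.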

[17] = biological target: Signal transducer and activator of transcription 3 (Homo sapiens) (UniProt P40763); assay: ATG_STAT3_CIS: Attagene CIS-FACTORIAL HepG2 Assay for human Signal Transducer and Activator of Transcription 3 (STAT3) (AID 2282963); conditions: HepG2, Attagene cis-factorial STAT3 reporter transcription; actives raise or lower the signal
Summary of the method: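 After a 24 h compound incubation, total RNA from MRTU-transfected HepG2 cells was converted to cDNA and reporter sequences PCR-amplified, labelled and profiled by capillary electrophoresis. Gain and loss of signal were referenced to DMSO.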

[18] = ATG_TA_CIS: Attagene CIS-FACTORIAL HepG2 Assay for human TA Basal Promoter (AID 2282964); conditions: HepG2 Attagene CIS-factorial TA basal promoter reporter; actives raise or lower the signal
Summary of the method: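 Steps: transfect HepG2 with MRTUs; dose 24 h; isolate RNA, DNase-treat, reverse-transcribe; PCR and FAM-label reporter cDNA; digest with HpaI 2h at 37 C; run capillary electrophoresis. Activity fitted both directions against DMSO.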

[19] = ATG_TCF_b_cat_CIS: Attagene CIS-FACTORIAL HepG2 Assay for human T-Cell-Factor with beta-catenin (TCF/b-cat) (AID 2282965); conditions: HepG2 TCF/beta-catenin cis-reporter transcription, actives raise or lower the signal
Summary of the method: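 Endogenous transcription factor activity is captured through cis-promoter reporter constructs transiently introduced into human HepG2 liver cells. Induced reporter mRNA is measured after 24 h and fitted bidirectionally relative to DMSO.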

[20] = biological target: Bile acid receptor (Homo sapiens) (UniProt Q96RI1); assay: ATG_IR1_CIS: Attagene CIS-FACTORIAL HepG2 Assay for human Nuclear Receptor Subfamily 1 Group H Member 4 (NR1H4), IR1 submotif (AID 2282946); conditions: IR1 reporter transcription, actives raise or lower the signal
Summary of the method: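 Cells (human HepG2) carry transiently transfected cis-promoter reporter transcription units. Compounds are incubated 24 h, total RNA is reverse-transcribed and amplified, and labelled fragments are resolved by capillary electrophoresis. Curves use DMSO as baseline.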

Measured: AC50

Hepatocyte nuclear factor 6 (Homo sapiens), sequence (Q9UBC0 whole entry, looked up, the tested form may be a part): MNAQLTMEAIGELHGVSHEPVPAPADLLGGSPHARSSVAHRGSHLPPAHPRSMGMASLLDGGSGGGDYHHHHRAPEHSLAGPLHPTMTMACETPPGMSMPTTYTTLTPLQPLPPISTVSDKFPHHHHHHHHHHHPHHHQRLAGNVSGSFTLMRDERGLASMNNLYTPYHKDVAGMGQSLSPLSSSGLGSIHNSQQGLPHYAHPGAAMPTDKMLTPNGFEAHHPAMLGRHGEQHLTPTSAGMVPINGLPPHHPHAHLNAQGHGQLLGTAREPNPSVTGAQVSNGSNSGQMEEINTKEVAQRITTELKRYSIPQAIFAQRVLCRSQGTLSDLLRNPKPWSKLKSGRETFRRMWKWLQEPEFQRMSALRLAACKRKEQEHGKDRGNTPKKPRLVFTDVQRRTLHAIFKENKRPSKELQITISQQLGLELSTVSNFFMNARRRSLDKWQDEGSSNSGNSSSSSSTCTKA
Hypoxia-inducible factor 1-alpha (Homo sapiens), sequence (Q16665 whole entry, looked up): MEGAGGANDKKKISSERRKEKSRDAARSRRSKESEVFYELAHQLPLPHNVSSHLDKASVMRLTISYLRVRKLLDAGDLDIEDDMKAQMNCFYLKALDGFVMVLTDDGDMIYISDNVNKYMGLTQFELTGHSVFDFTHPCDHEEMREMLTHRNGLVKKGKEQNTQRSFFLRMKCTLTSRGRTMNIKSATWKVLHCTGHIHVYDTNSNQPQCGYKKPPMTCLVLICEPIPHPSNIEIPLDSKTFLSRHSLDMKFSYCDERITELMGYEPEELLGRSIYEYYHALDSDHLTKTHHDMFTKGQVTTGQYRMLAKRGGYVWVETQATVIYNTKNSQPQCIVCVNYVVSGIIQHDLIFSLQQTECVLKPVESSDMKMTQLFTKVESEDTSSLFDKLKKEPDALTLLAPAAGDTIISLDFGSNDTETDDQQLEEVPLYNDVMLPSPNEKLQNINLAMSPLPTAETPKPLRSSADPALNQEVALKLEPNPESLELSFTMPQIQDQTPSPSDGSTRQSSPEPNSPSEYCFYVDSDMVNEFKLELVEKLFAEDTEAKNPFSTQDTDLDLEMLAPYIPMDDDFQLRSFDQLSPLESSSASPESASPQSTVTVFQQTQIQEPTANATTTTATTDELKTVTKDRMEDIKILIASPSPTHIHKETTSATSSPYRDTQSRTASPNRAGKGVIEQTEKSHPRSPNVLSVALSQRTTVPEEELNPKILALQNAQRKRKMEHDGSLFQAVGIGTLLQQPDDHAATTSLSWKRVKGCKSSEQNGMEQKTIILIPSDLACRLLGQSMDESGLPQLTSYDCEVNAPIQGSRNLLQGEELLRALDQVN
Paired box protein Pax-6 (Homo sapiens), sequence (P26367 whole entry, looked up): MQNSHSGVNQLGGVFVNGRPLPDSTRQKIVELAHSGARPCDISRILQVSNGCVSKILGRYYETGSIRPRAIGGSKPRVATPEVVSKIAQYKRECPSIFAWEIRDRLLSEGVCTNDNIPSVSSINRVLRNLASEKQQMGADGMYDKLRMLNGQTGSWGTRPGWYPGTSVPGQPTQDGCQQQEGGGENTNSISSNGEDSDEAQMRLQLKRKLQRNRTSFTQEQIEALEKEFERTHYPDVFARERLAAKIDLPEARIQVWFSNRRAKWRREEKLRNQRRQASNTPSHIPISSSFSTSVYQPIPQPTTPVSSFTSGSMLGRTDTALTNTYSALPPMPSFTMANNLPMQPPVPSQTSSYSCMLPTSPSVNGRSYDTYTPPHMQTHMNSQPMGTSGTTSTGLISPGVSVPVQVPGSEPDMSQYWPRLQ
Signal transducer and activator of transcription 3 (Homo sapiens), sequence (P40763 whole entry, looked up): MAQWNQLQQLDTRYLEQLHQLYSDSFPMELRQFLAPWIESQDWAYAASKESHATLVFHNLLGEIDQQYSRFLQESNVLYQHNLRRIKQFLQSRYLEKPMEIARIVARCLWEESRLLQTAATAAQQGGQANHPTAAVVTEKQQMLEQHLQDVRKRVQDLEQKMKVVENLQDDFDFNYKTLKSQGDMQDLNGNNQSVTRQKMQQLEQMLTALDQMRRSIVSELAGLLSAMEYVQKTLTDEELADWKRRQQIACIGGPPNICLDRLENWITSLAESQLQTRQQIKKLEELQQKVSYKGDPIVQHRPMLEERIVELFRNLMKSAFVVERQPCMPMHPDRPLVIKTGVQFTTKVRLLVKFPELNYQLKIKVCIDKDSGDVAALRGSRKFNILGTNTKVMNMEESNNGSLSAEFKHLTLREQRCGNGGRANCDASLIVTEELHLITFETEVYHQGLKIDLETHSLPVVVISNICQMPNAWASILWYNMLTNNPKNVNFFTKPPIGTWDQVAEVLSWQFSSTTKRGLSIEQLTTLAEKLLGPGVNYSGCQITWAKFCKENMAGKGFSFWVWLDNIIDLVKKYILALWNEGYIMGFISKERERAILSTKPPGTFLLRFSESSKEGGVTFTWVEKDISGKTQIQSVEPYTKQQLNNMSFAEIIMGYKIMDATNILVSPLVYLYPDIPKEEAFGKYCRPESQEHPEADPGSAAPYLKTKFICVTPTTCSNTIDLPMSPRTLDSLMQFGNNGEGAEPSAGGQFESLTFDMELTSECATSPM
Transcription factor Sp1 (Homo sapiens), sequence (P08047 whole entry, looked up, the tested form may be a part): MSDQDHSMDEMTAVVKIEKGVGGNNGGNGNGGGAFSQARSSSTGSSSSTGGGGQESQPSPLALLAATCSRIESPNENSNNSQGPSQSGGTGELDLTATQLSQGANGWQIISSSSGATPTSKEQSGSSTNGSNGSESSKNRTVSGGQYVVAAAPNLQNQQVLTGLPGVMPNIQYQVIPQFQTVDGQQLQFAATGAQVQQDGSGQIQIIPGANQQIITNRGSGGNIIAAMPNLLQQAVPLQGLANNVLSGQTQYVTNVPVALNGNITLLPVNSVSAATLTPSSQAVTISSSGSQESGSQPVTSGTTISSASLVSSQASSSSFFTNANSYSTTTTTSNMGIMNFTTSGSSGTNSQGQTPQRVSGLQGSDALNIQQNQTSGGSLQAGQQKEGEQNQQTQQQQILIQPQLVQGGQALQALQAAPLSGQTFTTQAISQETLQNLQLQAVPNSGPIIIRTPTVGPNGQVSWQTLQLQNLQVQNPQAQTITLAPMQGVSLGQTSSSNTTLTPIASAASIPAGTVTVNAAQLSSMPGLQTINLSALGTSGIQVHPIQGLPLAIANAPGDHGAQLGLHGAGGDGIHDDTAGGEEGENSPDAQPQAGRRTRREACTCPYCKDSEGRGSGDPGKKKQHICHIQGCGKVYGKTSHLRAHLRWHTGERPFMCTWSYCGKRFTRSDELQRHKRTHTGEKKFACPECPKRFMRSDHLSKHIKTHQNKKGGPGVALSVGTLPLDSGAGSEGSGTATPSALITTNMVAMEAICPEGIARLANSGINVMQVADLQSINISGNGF
Bile acid receptor (Homo sapiens), sequence (Q96RI1 whole entry, looked up, the tested form may be a part): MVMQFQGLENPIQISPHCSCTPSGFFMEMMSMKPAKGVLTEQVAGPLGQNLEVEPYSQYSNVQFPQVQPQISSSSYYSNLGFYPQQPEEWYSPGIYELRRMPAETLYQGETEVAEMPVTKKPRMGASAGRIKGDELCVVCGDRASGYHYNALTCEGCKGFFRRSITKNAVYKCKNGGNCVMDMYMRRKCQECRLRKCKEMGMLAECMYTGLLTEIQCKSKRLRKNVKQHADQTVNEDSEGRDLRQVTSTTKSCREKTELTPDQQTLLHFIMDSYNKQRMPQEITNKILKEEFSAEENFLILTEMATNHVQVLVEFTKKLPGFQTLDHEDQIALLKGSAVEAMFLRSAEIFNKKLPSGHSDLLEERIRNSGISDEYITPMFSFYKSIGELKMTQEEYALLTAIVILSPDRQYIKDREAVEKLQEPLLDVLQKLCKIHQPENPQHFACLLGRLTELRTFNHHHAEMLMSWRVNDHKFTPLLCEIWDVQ
Heat shock factor protein 1 (Homo sapiens), sequence (Q00613 whole entry, looked up, the tested form may be a part): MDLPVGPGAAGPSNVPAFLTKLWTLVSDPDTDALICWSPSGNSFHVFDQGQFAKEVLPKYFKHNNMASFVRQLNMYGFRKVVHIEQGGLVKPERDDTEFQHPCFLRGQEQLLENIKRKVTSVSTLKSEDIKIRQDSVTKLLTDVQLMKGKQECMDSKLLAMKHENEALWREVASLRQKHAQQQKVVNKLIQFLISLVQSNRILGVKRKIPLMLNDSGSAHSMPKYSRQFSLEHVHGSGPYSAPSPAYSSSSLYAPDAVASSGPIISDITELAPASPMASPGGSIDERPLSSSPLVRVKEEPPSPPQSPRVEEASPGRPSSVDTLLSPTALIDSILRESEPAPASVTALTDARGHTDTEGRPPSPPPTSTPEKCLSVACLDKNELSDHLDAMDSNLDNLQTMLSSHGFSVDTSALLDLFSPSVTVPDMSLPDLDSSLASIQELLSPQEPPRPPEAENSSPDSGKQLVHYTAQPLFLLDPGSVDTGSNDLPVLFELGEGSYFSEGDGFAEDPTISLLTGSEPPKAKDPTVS

CC[C@@H]1C[C@H](N(Cc2cc(C(F)(F)F)cc(C(F)(F)F)c2)C(C)=O)c2cc(C(F)(F)F)ccc2N1C(=O)OC(C)C
active: [9] 0.181 µM | [11] 67.6 nM
not listed: [20]
inactive: all other assays above

CC(O)CC(C)(C)O (stereo unspecified)
active: [11] 37500 nM
inactive: [1] | [2] | [3] | [4] | [5] | [6] | [7] | [8] | [10] | [11] | [13] | [14] | [16] | [17] | [18] | [19]

Clc1ccccc1C(c1ccccc1)(c1ccccc1)n1ccnc1
inactive: [20] | [1] | [3] | [4] | [6] | [17] | [19]
active: [2] 11.1 µM | [7] 19.1 µM | [8] 15 µM | [9] 11.1 µM | [10] 11.1 µM | [11] 589 nM | [13] 11.1 µM | [14] 11.1 µM | [16] 3 µM | [18] 11.1 µM

CC1(C)NC(=O)N(c2ccc([N+](=O)[O-])c(C(F)(F)F)c2)C1=O
active: [11] 27.5 µM and 6.9 µM and 27.3 µM
not listed: [1] | [5] | [12]
inactive: all other assays above

CN1C(=O)CC[C@H]1c1cccnc1
not listed: [1] | [5] | [12] | [20]
inactive: all other assays above
